Compound activity deposited in PubChem by several laboratories.
NPR1 activator – GC-A stimulated cGMP production enhancers – HEK293 GC-A cells, cGMP TR-FRET, EC30 ANP, primary screen; activation, % at 10 µM; Atrial natriuretic peptide receptor 1 (Homo sapiens), P16066; hit rate 0.14% among 370,000; 0% at EC30 ANP, 100% saturating ANP; in the data active = activation above about 40%
TLR4 MyD88 comp – inhibitors of TLR4-MyD88 association in cells, primary screen, cell-based, HeLa CL3-4, BLA complementation, FRET ratio. Toll-like receptor 4 (Homo sapiens) + Myeloid differentiation primary response protein …. inhibition, % at 8.4 µM. HeLa CL3-4 TLR4/MyD88 BLA complementation. hit rate 0.18% among 200,000; in the data active = inhibition above about 25%;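 note: 0% = vehicle and 100% = reference inhibitor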
Target sequence (O00206 whole entry, looked up): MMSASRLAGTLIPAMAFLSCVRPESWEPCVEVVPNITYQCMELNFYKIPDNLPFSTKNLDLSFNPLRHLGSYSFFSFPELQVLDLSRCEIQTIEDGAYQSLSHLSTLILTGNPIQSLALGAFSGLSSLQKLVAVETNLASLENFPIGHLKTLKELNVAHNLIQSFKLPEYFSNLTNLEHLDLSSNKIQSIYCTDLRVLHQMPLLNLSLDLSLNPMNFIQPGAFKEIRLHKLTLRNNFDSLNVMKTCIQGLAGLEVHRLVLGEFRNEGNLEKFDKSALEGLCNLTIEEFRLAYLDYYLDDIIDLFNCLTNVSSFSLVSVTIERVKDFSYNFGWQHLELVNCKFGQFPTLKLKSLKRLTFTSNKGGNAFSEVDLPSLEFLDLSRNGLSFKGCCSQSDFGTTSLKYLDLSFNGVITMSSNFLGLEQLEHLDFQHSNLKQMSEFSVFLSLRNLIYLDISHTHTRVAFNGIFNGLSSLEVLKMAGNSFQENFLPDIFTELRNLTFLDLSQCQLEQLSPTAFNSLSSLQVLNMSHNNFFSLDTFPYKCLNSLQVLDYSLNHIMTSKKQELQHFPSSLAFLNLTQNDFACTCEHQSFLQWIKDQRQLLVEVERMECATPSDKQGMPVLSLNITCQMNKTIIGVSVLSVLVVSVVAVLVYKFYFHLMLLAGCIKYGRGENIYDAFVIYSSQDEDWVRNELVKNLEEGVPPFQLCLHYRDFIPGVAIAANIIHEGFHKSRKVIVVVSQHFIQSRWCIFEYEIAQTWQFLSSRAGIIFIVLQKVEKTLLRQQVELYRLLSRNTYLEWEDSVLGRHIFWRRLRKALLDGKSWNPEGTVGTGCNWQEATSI
Target sequence (Q99836 whole entry, looked up): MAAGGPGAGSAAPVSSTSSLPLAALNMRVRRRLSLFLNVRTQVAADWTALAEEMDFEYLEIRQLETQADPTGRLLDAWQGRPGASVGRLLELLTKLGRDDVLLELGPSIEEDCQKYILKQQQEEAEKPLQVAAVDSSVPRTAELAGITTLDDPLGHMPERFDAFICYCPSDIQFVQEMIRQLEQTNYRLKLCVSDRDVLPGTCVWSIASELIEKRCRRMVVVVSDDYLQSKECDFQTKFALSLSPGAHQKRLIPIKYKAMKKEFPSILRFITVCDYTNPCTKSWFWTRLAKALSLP
Neddyl block – inhibitors of cullin neddylation, primary screen, biochemical, TR-FRET, uHTS, NAE and Ubc12. NEDD8-conjugating enzyme Ubc12 (Homo sapiens) + NEDD8-activating enzyme E1 regulatory …. inhibition, % at 25 µM. hit rate 0.58% among 360,000. AID 651699, 2012; in the data active = inhibition above about 36%
NPR2 activator – human GC-B receptor activators, primary screen, HEK293 GC-B cells, cGMP TR-FRET, EC30 CNP; Atrial natriuretic peptide receptor 2 (Homo sapiens), P20594; 0% at EC30 CNP, 100% saturating CNP; activation, % at 10 µM; hit rate 0.11% among 370,000; AID 1920062, 2024;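 active = activation at 10 µM reaching about 35% in either raw or pattern-adjusted values, limit read from the data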
TLR9-MyD88 inh – inhibitors of TLR9-MyD88 association in cells, primary screen, cell-based, CHO, BLA complementation, fluorescence. inhibition, % at 4.98 µM. AID 504734, 2011. hit rate 0.21% among 340,000. CCF4 FRET ratio;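 active = inhibition above the mean over all tested compounds plus 3 SD, cut at about 21% in these data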;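 note: 0% = DMSO only wells and 100% = clavulanate BLA inhibitor control wells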
NOD2-RIPK2 inh – NOD2-RIPK2 binding disruptors in cells, primary screen, fluorescence, CHO cells, BLA complementation; CCF4 ratio; inhibition, % at 4.98 µM; Receptor-interacting serine/threonine-protein kinase 2 (Homo sapiens), O43353; hit rate 0.38% among 360,000; in the data active = inhibition above about 21%;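 note: 0% = vehicle only and 100% = reference blocker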
NOD2-RIPK2 conf – NOD2-RIPK2 binding disruptors, retest, confirmation, fluorescence, CHO cells, BLA complementation, triplicate | hit rate 70% among 1,200 | shares compounds with NOD2-RIPK2 inh | inhibition, % at 4.98 µM | AID 624370, 2012 | CCF4 FRET;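 active = mean inhibition across replicates above a set limit taken from the earlier primary screen, cut at about 21% in these data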;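 note: 0% = DMSO-only wells and the high end = clavulanate BLA-blocked wells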
NOD2 BLA counter – hits BLA reporter in NOD2-RIPK2 inhibitor counterscreen. shares compounds with NOD2-RIPK2 inh. CHO BLA reporter, CCF4 FRET ratio. inhibition, % at 4.98 µM. hit rate 57% among 1,200;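 active = mean inhibition above the low-control mean inhibition plus three low-control SD, cut at about 11% in these data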;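 note: 0% = DMSO only wells and 100% = clavulanate high control wells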
Numbers without * were called inactive; x = not tested or not shown. The list is not random: actives were taken first. Their share in the collection is about 1.2%.

SMILES	NPR1 activator	TLR4 MyD88 comp	Neddyl block	NPR2 activator	TLR9-MyD88 inh	NOD2-RIPK2 inh	NOD2-RIPK2 conf	NOD2 BLA counter
COc1ccc(-n2sc3ccccc3c2=O)cc1	14.9	x	-12.6	11.3	0.4	25.8*	44.2*	7.3
COCCN(CCOC)Cc1c(O)ccc2c1O/C(=C\c1ccco1)C2=O	5.0	x	8.9	-2.6	11.7	23.3*	42.5*	45.9*
CCC(=O)c1ccc(OCC(=O)N2CCN(c3ccccn3)CC2)cc1	-0.5	x	18.8	-1.6	6.9	27.8*	-1.0	4.5
Cc1ncsc1C(=O)N1N=C2/C(=C/c3ccccc3)CCCC2C1c1ccccc1 (configuration not stated)	-3.0	-10.0	x	-0.4	-5.0	3.0	x	x
Cc1ccc(NC(=O)Cn2ncc(Cl)c(Cl)c2=O)cc1S(=O)(=O)N1CCCCC1	7.6	x	-227.5	2.1	1.2	34.2*	43.0*	10.5*
O=C1N/C(=C/c2ccc(N3CCOCC3)o2)C(=O)N1c1cccc(Cl)c1	24.2	11.2	12.7	23.1	11.0	33.4*	21.8*	8.6
CC(C)(C)NC(=O)C(c1cc2ccccc2o1)n1c(=O)c(-c2cc3ccccc3[nH]2)nc2ccccc21 (configuration not stated)	5.7	x	x	1.6	x	49.8*	46.4*	69.8*
CCCCCNC(=O)C(CCc1ccccc1)n1c(=O)c(-c2cc3ccccc3[nH]2)nc2ccccc21 (configuration not stated)	3.6	x	x	-2.5	x	43.9*	41.3*	66.0*
COCCCN1C(=O)[C@H](CC(=O)NCC23CC4CC(CC(C4)C2)C3)[C@]2(C(=O)OC)CCCCC=C12	0.3	x	x	8.6	x	x	x	x
CC(COc1cc(F)cc(C#N)c1)CN1CCC(C(O)(c2ccccc2)c2ccccc2)CC1 (configuration not stated)	-20.4	x	x	-15.3	x	x	x	x
CCc1ccc2c(c1)/C(=C/C(=O)c1cccs1)C(=O)N2	-10.8	16.7	-5.7	-17.9	10.8	47.2*	41.7*	2.4
CCOC(=O)C1=C(C)NC(C)=C(C(=O)OCC)C1C(=O)OCC(N)=O	-2.6	-4.8	16.6	1.8	4.4	-1.4	x	x
CCN1C(=O)c2cccc3c(S(=O)(=O)N4CCCC4C(=O)O)ccc1c23 (configuration not stated)	0.1	x	x	4.0	-3.4	8.3	x	x
COc1cccc(/C=C/C(=O)OCC(=O)NCc2ccco2)c1OC	1.6	-3.9	14.2	-2.4	2.8	-17.1	x	x
Cc1cccc(NC(=O)CSCC(=O)Nc2cc(S(=O)(=O)N3CCOCC3)ccc2OC(C)C)c1	-2.0	x	-2.2	-7.5	-1.2	21.1*	4.4	-4.0
Cc1cc(/C=C(\C#N)C(=O)NC2CCCCCC2)c(C)[nH]1	0.5	-2.2	38.3	2.5	-3.3	-4.7	x	x
Cc1ccccc1-c1ccc2c(c1)[C@@H]1C[C@H](N(C)C(=O)Nc3ccccc3)[C@H]([C@H](C)O)CN1CC2	-6.7	x	x	-2.0	x	x	x	x
COc1ccccc1N1C(=O)CC(N2CCN(c3ccc([N+](=O)[O-])cc3)CC2)C1=O (configuration not stated)	-0.5	x	-26.7	1.7	-4.3	21.9*	1.1	-3.3
COC(=O)Cc1c([C@H](C)[C@@H](OC)c2ccccc2Br)nnn1Cc1ccccc1	-4.5	x	x	0.0	x	x	x	x
Cc1ccc(NC(=O)CN(C)C(=O)CSc2nc3ccccc3c(=O)n2Cc2ccco2)cc1	-1.1	11.5	5.2	0.2	10.7	21.1*	17.0	16.1*
Fc1cccc(Nc2c3c(nc4ccccc24)CCC3)c1	33.7	x	29.5	1.0	-6.8	21.5*	5.0	-1.5
CCCCCNC(=O)C(c1cccc2ccccc12)n1c(=O)c(-c2cc3ccccc3[nH]2)nc2ccccc21 (configuration not stated)	5.9	x	x	-1.5	x	41.7*	36.4*	63.7*
